# According to PubChem BioAssay AID1159580 (chemical genetic matrix, 2015):
# Several values for one entry are separate records, joined by “and”; a condition that tells them apart may be missing. Equal entries are not always repeated. In all, about 5,500 compounds went through this assay and about 2,000 (36%) were called active. Inconclusive results (about 18%) are left out. The list shows a part of the results. Unmarked numbers belong to inactive results. Rule as the data show it: active = normalized growth mostly below about 0.91 (no sharp cut-off); inconclusive = no clear call, values can overlap the other calls; inactive = mostly above about 0.92.
# Assay: chemical genetic growth profiling, strain panel (AID 1159580);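 also: tested at 20 µM; growth read once vehicle control cultures reached saturation at 30 °C; 1 = growth at the plate median or of vehicle wells; lower values mean less growth of the strain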
# Conditions: S. cerevisiae deletion strains, growth OD
smiles,measurement,setting,value
C/C=C(\C)C(=O)O[C@@H]1c2c(ccc3ccc(=O)oc23)OC(C)(C)[C@@H]1OC(C)=O,normalized growth,"locus YAL013W, strain DEP1, hits give low values",1.01
same,normalized growth,"locus YAL021C, strain ccr4, hits give low values",1.01
same,normalized growth,"locus YAL026C, strain drs2, hits give low values",0.989
same,normalized growth,"locus YAL030W, strain snc1, hits give low values",0.996
same,normalized growth,"locus YBL061C, strain skt5, hits give low values",0.994
same,normalized growth,"locus YBR009C, strain hhf1, hits give low values",1.03
same,normalized growth,"locus YBR021W, strain FUR4, hits give low values",1.03
same,normalized growth,"locus YBR023C, strain chs3, hits give low values",0.987
same,normalized growth,"locus YBR171W, strain sec66, hits give low values",0.98
same,normalized growth,"locus YBR229C, strain ROT2, hits give low values",0.995
same,normalized growth,"locus YBR231C, strain swc5, hits give low values",1
same,normalized growth,"locus YBR279W, strain paf1, hits give low values",1.01
same,normalized growth,"locus YCL011C, strain gbp2, hits give low values",1.01
same,normalized growth,"locus YCL016C, strain dcc1, hits give low values",0.993
same,normalized growth,"locus YCL029C, strain bik1, hits give low values",1.03
same,normalized growth,"locus YCL061C, strain MRC1, hits give low values",0.985
same,normalized growth,"locus YCL069W, strain vba3, hits give low values",1.01
same,normalized growth,"locus YCR088W, strain abp1, hits give low values",0.996
same,normalized growth,"locus YDL005C, strain med2, hits give low values",0.981
same,normalized growth,"locus YDL035C, strain GPR1, hits give low values",0.995
same,normalized growth,"locus YDL040C, strain nat1, hits give low values",0.998
same,normalized growth,"locus YDL074C, strain BRE1, hits give low values",1
same,normalized growth,"locus YDL101C, strain DUN1, hits give low values",1.01
same,normalized growth,"locus YDL134C, strain PPH21, hits give low values",0.974
same,normalized growth,"locus YDL185W, strain tfp1, hits give low values",1.02
same,normalized growth,"locus YDL192W, strain arf1, hits give low values",0.992
same,normalized growth,"locus YDR001C, strain nth1, hits give low values",1.01
same,normalized growth,"locus YDR069C, strain doa4, hits give low values",1
same,normalized growth,"locus YDR101C, strain arx1, hits give low values",1.03
same,normalized growth,"locus YDR137W, strain rgp1, hits give low values",0.842 (active)
same,normalized growth,"locus YDR150W, strain NUM1, hits give low values",0.997
same,normalized growth,"locus YDR159W, strain sac3, hits give low values",0.989
same,normalized growth,"locus YDR162C, strain NBP2, hits give low values",0.983
same,normalized growth,"locus YDR195W, strain ref2",1.06
same,normalized growth,"locus YDR297W, strain sur2, hits give low values",0.995
same,normalized growth,"locus YDR318W, strain mcm21, hits give low values",0.974
same,normalized growth,"locus YDR334W, strain swr1, hits give low values",1
same,normalized growth,"locus YDR335W, strain msn5, hits give low values",1.02
same,normalized growth,"locus YDR388W, hits give low values",1
same,normalized growth,"locus YDR392W, strain spt3, hits give low values",0.762
same,normalized growth,"locus YDR502C, strain sam2, hits give low values",0.991
same,normalized growth,"locus YEL003W, strain gim4, hits give low values",1.01
same,normalized growth,"locus YEL037C, strain rad23, hits give low values",1.01
same,normalized growth,"locus YEL061C, strain CIN8 (second series), hits give low values",1
same,normalized growth,"locus YEL061C, strain CIN8, hits give low values",0.991
same,normalized growth,"locus YER015W, strain faa2, hits give low values",1.01
same,normalized growth,"locus YER016W, strain bim1, hits give low values",0.993
same,normalized growth,"locus YER110C, hits give low values",1.01
same,normalized growth,"locus YER111C, strain swi4, hits give low values",0.994
same,normalized growth,"locus YER155C, strain BEM2 (second series), hits give low values",1.03
same,normalized growth,"locus YER155C, strain BEM2, hits give low values",1.01
same,normalized growth,"locus YER167W, strain BCK2, hits give low values",0.997
same,normalized growth,"locus YFR010W, strain ubp6, hits give low values",1.02
same,normalized growth,"locus YGL078C, strain dbp3, hits give low values",1
same,normalized growth,"locus YGL086W, strain mad1, hits give low values",1.05
same,normalized growth,"locus YGL167C, strain pmr1, hits give low values",0.984
same,normalized growth,"locus YGL173C, strain kem1, hits give low values",0.991
same,normalized growth,"locus YGL227W, strain vid30, hits give low values",0.991
same,normalized growth,"locus YGL240W, strain doc1, hits give low values",0.985
same,normalized growth,"locus YGL248W, strain PDE1, hits give low values",0.993
same,normalized growth,"locus YGL253W, strain hxk2, hits give low values",0.963
same,normalized growth,"locus YGR078C, strain PAC10, hits give low values",1
same,normalized growth,"locus YGR135W, strain pre9, hits give low values",0.987
same,normalized growth,"locus YGR252W, strain gcn5, hits give low values",1
same,normalized growth,"locus YHR013C, strain ard1, hits give low values",0.971
same,normalized growth,"locus YHR027C, strain rpn1, hits give low values",1
same,normalized growth,"locus YHR030C, strain SLT2, hits give low values",0.996 and 0.998
same,normalized growth,"locus YHR079C, strain IRE1 (second series), hits give low values",0.998
same,normalized growth,"locus YHR079C, strain IRE1, hits give low values",1.01
same,normalized growth,"locus YHR094C, strain hxt1, hits give low values",1
same,normalized growth,"locus YHR129C, strain ARP1, hits give low values",1
same,normalized growth,"locus YHR142W, strain chs7, hits give low values",0.987
same,normalized growth,"locus YHR200W, strain rpn10, hits give low values",1.02
same,normalized growth,"locus YIL066C, strain RNR3, hits give low values",0.992
same,normalized growth,"locus YIL073C, strain SPO22, hits give low values",0.989
same,normalized growth,"locus YIL125W, strain kgd1, hits give low values",1.01
same,normalized growth,"locus YIR030C, strain dcg1, hits give low values",0.994
same,normalized growth,"locus YJL092W, strain hpr5, hits give low values",0.99
same,normalized growth,"locus YJL095W, strain BCK1 (second series), hits give low values",0.994
same,normalized growth,"locus YJL095W, strain BCK1, hits give low values",0.956 and 1.05
same,normalized growth,"locus YJL115W, strain asf1, hits give low values",0.995
same,normalized growth,"locus YJL129C, strain trk1, hits give low values",0.953
same,normalized growth,"locus YJL134W, strain LCB3, hits give low values",0.996
same,normalized growth,"locus YJL154C, strain vps35, hits give low values",1.01
same,normalized growth,"locus YJL164C, strain tpk1, hits give low values",1
same,normalized growth,"locus YJL166W, strain qcr8, hits give low values",0.968
same,normalized growth,"locus YJL168C, strain set2, hits give low values",1.01
same,normalized growth,"locus YJL187C, strain SWE1 (second series), hits give low values",1
same,normalized growth,"locus YJL187C, strain SWE1, hits give low values",0.991
same,normalized growth,"locus YJR043C, strain POL32, hits give low values",1.02
same,normalized growth,"locus YJR066W, strain TOR1, hits give low values",0.958
same,normalized growth,"locus YJR075W, strain HOC1, hits give low values",0.993
same,normalized growth,"locus YKL009W, strain mrt4, hits give low values",0.997
same,normalized growth,"locus YKL068W, hits give low values",1.01
same,normalized growth,"locus YKL085W, strain MDH1 (second series), hits give low values",0.991
same,normalized growth,"locus YKL085W, strain MDH1, hits give low values",0.991
same,normalized growth,"locus YKL160W, strain elf1, hits give low values",0.939
same,normalized growth,"locus YKR001C, strain vps1, hits give low values",1.02
same,normalized growth,"locus YKR026C, strain gcn3, hits give low values",0.996
same,normalized growth,"locus YKR091W, strain srl3, hits give low values",0.996
same,normalized growth,"locus YLL001W, strain dnm1, hits give low values",0.972
same,normalized growth,"locus YLL026W, hits give low values",0.992
same,normalized growth,"locus YLL041C, strain sdh2, hits give low values",0.998
same,normalized growth,"locus YLR027C, strain aat2, hits give low values",0.992
same,normalized growth,"locus YLR039C, strain RIC1, hits give low values",0.946
same,normalized growth,"locus YLR058C, strain SHM2, hits give low values",0.995
same,normalized growth,"locus YLR102C, strain apc9, hits give low values",1.01
same,normalized growth,"locus YLR113W, strain HOG1, hits give low values",1.01
same,normalized growth,"locus YLR221C, strain rsa3, hits give low values",0.971
same,normalized growth,"locus YLR258W, strain gsy2, hits give low values",0.997
same,normalized growth,"locus YLR262C, strain YPT6 (second series), hits give low values",0.846 (active)
same,normalized growth,"locus YLR262C, strain YPT6, hits give low values",0.913
same,normalized growth,"locus YLR268W, strain sec22, hits give low values",1.02
same,normalized growth,"locus YLR320W, strain mms22, hits give low values",0.943
same,normalized growth,"locus YLR330W, strain CHS5, hits give low values",1.01
same,normalized growth,"locus YLR342W, strain FKS1 (second series), hits give low values",1.01
same,normalized growth,"locus YLR342W, strain FKS1, hits give low values",0.998
same,normalized growth,"locus YLR357W, strain rsc2, hits give low values",1.04
same,normalized growth,"locus YLR370C, strain arc18, hits give low values",0.996
same,normalized growth,"locus YLR371W, strain rom2, hits give low values",1.02
same,normalized growth,"locus YLR384C, strain iki3, hits give low values",0.988
same,normalized growth,"locus YLR418C, strain cdc73, hits give low values",0.97
same,normalized growth,"locus YML016C, strain PPZ1, hits give low values",0.995
same,normalized growth,"locus YML032C, strain rad52, hits give low values",0.99
same,normalized growth,"locus YML120C, strain ndi1, hits give low values",0.993
same,normalized growth,"locus YML124C, strain tub3, hits give low values",0.988
same,normalized growth,"locus YMR058W, strain fet3, hits give low values",1
same,normalized growth,"locus YMR078C, strain ctf18, hits give low values",1
same,normalized growth,"locus YMR125W, strain sto1, hits give low values",0.967
same,normalized growth,"locus YMR129W, hits give low values",0.992
same,normalized growth,"locus YMR205C, strain PFK2, hits give low values",0.919
same,normalized growth,"locus YMR223W, strain ubp8, hits give low values",0.979
same,normalized growth,"locus YMR231W, strain pep5, hits give low values",0.998
same,normalized growth,"locus YMR307W, strain GAS1, hits give low values",0.929
same,normalized growth,"locus YNL067W, strain RPL9B, hits give low values",0.997
same,normalized growth,"locus YNL071W, strain lat1, hits give low values",0.963
same,normalized growth,"locus YNL153C, strain GIM3, hits give low values",1.02
same,normalized growth,"locus YNL183C, strain NPR1, hits give low values",0.996
same,normalized growth,"locus YNL209W, strain ssb2, hits give low values",1
same,normalized growth,"locus YNL233W, strain BNI4, hits give low values",1.02
same,normalized growth,"locus YNL248C, strain rpa49, hits give low values",0.956
same,normalized growth,"locus YNL250W, strain rad50, hits give low values",1.02
same,normalized growth,"locus YNL271C, strain bni1, hits give low values",1
same,normalized growth,"locus YNL298W, strain CLA4, hits give low values",1.01
same,normalized growth,"locus YNL307C, strain MCK1, hits give low values",1
same,normalized growth,"locus YNL322C, strain KRE1 (second series), hits give low values",0.991
same,normalized growth,"locus YNR049C, strain mso1, hits give low values",0.992
same,normalized growth,"locus YNR052C, strain pop2, hits give low values",0.995
same,normalized growth,"locus YOL006C, strain TOP1, hits give low values",1.04
same,normalized growth,"locus YOL012C, strain htz1",1.21
same,normalized growth,"locus YOL147C, strain pex11, hits give low values",0.996
same,normalized growth,"locus YOR001W, strain rrp6, hits give low values",1.02
same,normalized growth,"locus YOR061W, strain CKA2, hits give low values",0.99
same,normalized growth,"locus YOR069W, strain VPS5, hits give low values",0.995
same,normalized growth,"locus YOR070C, strain gyp1, hits give low values",0.999
same,normalized growth,"locus YOR080W, strain dia2, hits give low values",1.01
same,normalized growth,"locus YOR083W, strain WHI5, hits give low values",0.953
same,normalized growth,"locus YOR106W, strain vam3, hits give low values",0.977
same,normalized growth,"locus YOR136W, strain idh2, hits give low values",1.03
same,normalized growth,"locus YOR144C, strain elg1, hits give low values",1.01
same,normalized growth,"locus YOR184W, strain ser1, hits give low values",0.959
same,normalized growth,"locus YOR231W, strain MKK1, hits give low values",0.991
same,normalized growth,"locus YOR265W, strain rbl2, hits give low values",0.991
same,normalized growth,"locus YOR270C, strain vph1, hits give low values",0.912
same,normalized growth,"locus YOR290C, strain snf2, hits give low values",0.972
same,normalized growth,"locus YOR316C, strain cot1, hits give low values",0.999
same,normalized growth,"locus YPL051W, strain arl3, hits give low values",0.96
same,normalized growth,"locus YPL055C, strain LGE1, hits give low values",1
same,normalized growth,"locus YPL078C, strain atp4, hits give low values",0.972
same,normalized growth,"locus YPL106C, strain sse1, hits give low values",1.04
same,normalized growth,"locus YPL240C, strain hsp82, hits give low values",1
same,normalized growth,"locus YPL241C, strain CIN2, hits give low values",0.986
same,normalized growth,"locus YPL256C, strain CLN2, hits give low values",0.99
same,normalized growth,"locus YPR119W, strain clb2, hits give low values",0.993
same,normalized growth,"locus YPR141C, strain kar3, hits give low values",1.01
same,normalized growth,"locus YPR163C, strain tif3, hits give low values",0.996
same,normalized growth,"locus YPR167C, strain met16, hits give low values",0.99
same,normalized growth,"strain wtn01, hits give low values",1.05
